Data reported in the supplement of paper PMC10849652.
Targets with a hit are over-represented here; the source holds about 7,900 in all. About 0.6% of all pairs of compound and target were hits. Values without a mark were called inactive.

Legend:
Assay in all cases: log2 fold change, soluble protein after heating vs DMSO (PISA); higher = thermal stabilisation; K562 cells, 10 uM, 30 min; active = over 0.2 and 3.5 SD of the protein, either way, in both replicates (recomputed)
[1] = compound: COC1=CC=C(C=C1)CN2C=CC3=C2C=C(C=C3)C(=O)NO
Outline: (§1)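 K562 cells at 2×10^6 cells/mL were exposed to 10 μM compound for 30 min, then aliquots were heated for 3 min across 48°C-58°C, pooled, and extracted in PBS containing 0.5% NP-40 at 4°C. The supernatant after 21,000xg for 90 min was taken as soluble protein and measured by TMTpro 16plex LC-MS/MS with channel sums equalised. Thermal stability is reported relative to control samples, with values from duplicates. Fold changes are given on a log2 scale.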

filanesib = compound: CON(C)C(=O)N1N=C(c2cc(F)ccc2F)S[C@@]1(CCCN)c1ccccc1 [filanesib]
Outline: as §1

zotarolimus = compound: CO[C@H]1C[C@@H]2CC[C@@H](C)[C@@](O)(O2)C(=O)C(=O)N2CCCC[C@H]2C(=O)O[C@H]([C@H](C)C[C@@H]2CC[C@H](n3cnnn3)[C@H](OC)C2)CC(=O)[C@H](C)/C=C(\C)[C@@H](O)[C@@H](OC)C(=O)[C@H](C)C[C@H](C)/C=C/C=C/C=C/1C [zotarolimus]
Outline: as §1

idasanutlin = compound: COc1cc(C(=O)O)ccc1NC(=O)[C@@H]1N[C@@H](CC(C)(C)C)[C@](C#N)(c2ccc(Cl)cc2F)[C@H]1c1cccc(Cl)c1F [idasanutlin]
Outline: as §1

alisertib = compound: COc1cc(Nc2ncc3c(n2)-c2ccc(Cl)cc2C(c2c(F)cccc2OC)=NC3)ccc1C(=O)O [alisertib]
Outline: as §1

[2] = compound: COc1cc2nc(-c3cc(F)ccc3O)nc(N[C@@H]3CNC[C@H]3C(C)(C)O)c2cc1OC
Outline: as §1

gefitinib = compound: COc1cc2ncnc(Nc3ccc(F)c(Cl)c3)c2cc1OCCCN1CCOCC1 [gefitinib]
Outline: as §1

[3] = compound: COc1cccc2cc(-c3nc([C@H]4CC[C@H](C(=O)O)CC4)n4ncnc(N)c34)[nH]c12
Outline: as §1

lapatinib = compound: CS(=O)(=O)CCNCc1ccc(-c2ccc3ncnc(Nc4ccc(OCc5cccc(F)c5)c(Cl)c4)c3c2)o1 [lapatinib]
Outline: as §1

pictilisib = compound: CS(=O)(=O)N1CCN(Cc2cc3nc(-c4cccc5[nH]ncc45)nc(N4CCOCC4)c3s2)CC1 [pictilisib]
Outline: as §1

[4] = compound: CS(=O)(=O)c1ccc(-c2cnc(N)c(C(=O)Nc3ccccc3)n2)cc1
Outline: as §1

crizotinib = compound: C[C@@H](Oc1cc(-c2cnn(C3CCNCC3)c2)cnc1N)c1c(Cl)ccc(F)c1Cl [crizotinib]
Outline: as §1

[5] = compound: C[C@@H]1COCCN1C2=NC(=NC(=C2)C3(CC3)S(=O)(=O)C)C4=C5C=CNC5=CC=C4
Outline: as §1

[6] = compound: C[C@H](C1=CC=C(C=C1)C(=O)NC2=C3C=CNC3=NC=C2)N
Outline: as §1

duvelisib = compound: C[C@H](Nc1ncnc2nc[nH]c12)c1cc2cccc(Cl)c2c(=O)n1-c1ccccc1 [duvelisib]
Outline: as §1

gandotinib = compound: Cc1cc(Nc2cc(CN3CCOCC3)c3nc(C)c(Cc4ccc(Cl)cc4F)n3n2)n[nH]1 [gandotinib]
Outline: as §1

tozasertib = compound: Cc1cc(Nc2cc(N3CCN(C)CC3)nc(Sc3ccc(NC(=O)C4CC4)cc3)n2)n[nH]1 [tozasertib]
Outline: as §1

[7] = compound: Cc1cc(SCc2sc(-c3ccc(C(F)(F)F)cc3)nc2C)ccc1OCC(=O)O
Outline: as §1

doramapimod = compound: Cc1ccc(-n2nc(C(C)(C)C)cc2NC(=O)Nc2ccc(OCCN3CCOCC3)c3ccccc23)cc1 [doramapimod]
Outline: as §1

ispinesib = compound: Cc1ccc(C(=O)N(CCCN)[C@@H](c2nc3cc(Cl)ccc3c(=O)n2Cc2ccccc2)C(C)C)cc1 [ispinesib]
Outline: as §1

UniProt P34913, sequence (P34913 whole entry, looked up): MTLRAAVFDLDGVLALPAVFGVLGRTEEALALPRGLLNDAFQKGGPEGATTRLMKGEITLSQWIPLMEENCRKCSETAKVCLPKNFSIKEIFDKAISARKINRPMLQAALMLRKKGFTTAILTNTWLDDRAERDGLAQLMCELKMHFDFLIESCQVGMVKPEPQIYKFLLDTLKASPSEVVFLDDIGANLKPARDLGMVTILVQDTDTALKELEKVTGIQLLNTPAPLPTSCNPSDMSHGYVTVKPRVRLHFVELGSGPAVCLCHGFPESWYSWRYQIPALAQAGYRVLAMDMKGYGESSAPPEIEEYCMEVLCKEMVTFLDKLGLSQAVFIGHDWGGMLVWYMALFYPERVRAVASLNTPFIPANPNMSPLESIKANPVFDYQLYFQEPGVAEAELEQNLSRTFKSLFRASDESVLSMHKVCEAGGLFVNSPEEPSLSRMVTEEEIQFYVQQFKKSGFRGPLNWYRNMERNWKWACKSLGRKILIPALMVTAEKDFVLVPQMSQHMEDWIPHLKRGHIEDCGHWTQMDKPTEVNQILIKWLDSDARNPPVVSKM
UniProt P09668, sequence (P09668 whole entry, looked up): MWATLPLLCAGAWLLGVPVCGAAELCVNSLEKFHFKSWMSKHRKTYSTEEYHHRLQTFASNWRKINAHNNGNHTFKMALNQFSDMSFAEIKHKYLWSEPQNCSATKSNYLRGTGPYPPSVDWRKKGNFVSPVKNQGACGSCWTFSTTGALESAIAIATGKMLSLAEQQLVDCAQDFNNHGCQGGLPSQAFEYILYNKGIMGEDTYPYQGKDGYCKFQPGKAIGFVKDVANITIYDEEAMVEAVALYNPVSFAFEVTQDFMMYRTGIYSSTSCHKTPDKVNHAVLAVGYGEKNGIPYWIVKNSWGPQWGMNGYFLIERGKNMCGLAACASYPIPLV
UniProt Q8TAG9, sequence (Q8TAG9 whole entry, looked up): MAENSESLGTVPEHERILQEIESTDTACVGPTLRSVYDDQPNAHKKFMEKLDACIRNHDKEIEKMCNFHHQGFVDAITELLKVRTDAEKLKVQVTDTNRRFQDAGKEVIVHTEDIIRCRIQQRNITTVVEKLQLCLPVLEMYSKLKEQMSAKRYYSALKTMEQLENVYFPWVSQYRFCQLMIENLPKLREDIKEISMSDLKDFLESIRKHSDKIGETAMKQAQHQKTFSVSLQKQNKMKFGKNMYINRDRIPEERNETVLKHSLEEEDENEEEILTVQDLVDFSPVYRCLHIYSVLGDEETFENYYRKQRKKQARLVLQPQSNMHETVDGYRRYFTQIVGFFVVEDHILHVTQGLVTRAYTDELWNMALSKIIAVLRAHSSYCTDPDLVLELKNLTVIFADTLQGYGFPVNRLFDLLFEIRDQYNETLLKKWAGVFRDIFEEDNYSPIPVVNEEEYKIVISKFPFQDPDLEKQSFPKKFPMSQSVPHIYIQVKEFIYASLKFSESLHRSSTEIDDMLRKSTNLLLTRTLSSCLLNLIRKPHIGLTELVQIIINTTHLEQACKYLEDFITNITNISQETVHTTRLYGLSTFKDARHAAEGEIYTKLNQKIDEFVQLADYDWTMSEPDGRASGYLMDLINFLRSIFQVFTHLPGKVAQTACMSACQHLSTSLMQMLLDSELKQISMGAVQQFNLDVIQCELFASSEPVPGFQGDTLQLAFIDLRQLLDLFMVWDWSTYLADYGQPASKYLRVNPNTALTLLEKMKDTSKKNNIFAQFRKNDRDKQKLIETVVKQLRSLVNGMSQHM
UniProt P26641, sequence (P26641 whole entry, looked up): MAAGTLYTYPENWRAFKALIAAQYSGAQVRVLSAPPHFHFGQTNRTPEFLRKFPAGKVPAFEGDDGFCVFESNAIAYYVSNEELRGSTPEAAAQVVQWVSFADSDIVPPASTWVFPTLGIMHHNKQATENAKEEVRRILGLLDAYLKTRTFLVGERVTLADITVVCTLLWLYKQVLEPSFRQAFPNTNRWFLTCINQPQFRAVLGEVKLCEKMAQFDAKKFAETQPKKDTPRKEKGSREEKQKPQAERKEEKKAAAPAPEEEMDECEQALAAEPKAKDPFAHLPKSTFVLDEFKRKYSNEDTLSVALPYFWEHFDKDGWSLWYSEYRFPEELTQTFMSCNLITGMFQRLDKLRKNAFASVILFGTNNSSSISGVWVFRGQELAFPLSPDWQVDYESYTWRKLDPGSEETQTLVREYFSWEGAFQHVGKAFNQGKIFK
UniProt Q96KP1, sequence (Q96KP1 whole entry, looked up): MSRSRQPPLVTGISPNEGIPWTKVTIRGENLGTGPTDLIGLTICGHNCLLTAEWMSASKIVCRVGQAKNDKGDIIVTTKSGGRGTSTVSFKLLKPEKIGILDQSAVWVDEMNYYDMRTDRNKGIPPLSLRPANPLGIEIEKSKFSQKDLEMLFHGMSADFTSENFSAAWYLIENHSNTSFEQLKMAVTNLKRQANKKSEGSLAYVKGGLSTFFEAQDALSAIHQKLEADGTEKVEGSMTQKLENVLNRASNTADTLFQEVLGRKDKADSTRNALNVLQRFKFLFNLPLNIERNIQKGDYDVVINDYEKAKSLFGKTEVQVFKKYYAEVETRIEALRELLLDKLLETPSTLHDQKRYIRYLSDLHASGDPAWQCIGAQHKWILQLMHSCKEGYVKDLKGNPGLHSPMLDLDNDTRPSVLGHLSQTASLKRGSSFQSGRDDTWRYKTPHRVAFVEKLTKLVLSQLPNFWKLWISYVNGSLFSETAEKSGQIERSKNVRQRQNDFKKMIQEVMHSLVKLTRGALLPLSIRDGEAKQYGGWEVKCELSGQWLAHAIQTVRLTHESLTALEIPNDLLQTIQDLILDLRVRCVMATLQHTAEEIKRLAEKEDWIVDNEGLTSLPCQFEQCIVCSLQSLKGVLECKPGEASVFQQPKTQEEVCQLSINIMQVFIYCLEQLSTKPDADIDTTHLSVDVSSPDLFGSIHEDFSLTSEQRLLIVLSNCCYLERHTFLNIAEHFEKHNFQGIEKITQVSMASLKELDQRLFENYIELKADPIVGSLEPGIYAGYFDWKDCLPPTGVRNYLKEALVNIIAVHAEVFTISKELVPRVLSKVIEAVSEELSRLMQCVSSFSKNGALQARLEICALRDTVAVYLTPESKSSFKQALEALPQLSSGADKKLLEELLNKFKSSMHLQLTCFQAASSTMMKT
UniProt Q9BV94, sequence (Q9BV94 whole entry, looked up): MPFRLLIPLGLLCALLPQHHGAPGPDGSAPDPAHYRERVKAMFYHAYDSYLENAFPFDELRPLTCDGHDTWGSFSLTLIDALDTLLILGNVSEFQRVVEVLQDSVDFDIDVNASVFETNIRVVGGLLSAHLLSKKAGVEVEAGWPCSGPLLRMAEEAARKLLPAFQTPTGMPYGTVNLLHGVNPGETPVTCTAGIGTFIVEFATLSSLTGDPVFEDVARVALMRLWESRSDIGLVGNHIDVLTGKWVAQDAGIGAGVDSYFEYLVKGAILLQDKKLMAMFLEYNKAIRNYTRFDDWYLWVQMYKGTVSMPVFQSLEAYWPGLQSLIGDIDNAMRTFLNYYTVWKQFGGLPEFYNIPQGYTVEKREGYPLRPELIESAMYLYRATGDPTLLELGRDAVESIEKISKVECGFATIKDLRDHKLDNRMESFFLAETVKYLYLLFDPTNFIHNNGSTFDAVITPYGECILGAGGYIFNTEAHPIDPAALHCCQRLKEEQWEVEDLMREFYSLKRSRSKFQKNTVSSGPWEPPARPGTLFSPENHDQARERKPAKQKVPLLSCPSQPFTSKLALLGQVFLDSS
UniProt Q96GE9, sequence (Q96GE9 whole entry, looked up): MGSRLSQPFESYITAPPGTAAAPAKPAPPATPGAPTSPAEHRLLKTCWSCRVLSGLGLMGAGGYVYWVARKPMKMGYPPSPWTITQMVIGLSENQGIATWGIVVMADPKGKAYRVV
UniProt Q9BSJ8, sequence (Q9BSJ8 whole entry, looked up): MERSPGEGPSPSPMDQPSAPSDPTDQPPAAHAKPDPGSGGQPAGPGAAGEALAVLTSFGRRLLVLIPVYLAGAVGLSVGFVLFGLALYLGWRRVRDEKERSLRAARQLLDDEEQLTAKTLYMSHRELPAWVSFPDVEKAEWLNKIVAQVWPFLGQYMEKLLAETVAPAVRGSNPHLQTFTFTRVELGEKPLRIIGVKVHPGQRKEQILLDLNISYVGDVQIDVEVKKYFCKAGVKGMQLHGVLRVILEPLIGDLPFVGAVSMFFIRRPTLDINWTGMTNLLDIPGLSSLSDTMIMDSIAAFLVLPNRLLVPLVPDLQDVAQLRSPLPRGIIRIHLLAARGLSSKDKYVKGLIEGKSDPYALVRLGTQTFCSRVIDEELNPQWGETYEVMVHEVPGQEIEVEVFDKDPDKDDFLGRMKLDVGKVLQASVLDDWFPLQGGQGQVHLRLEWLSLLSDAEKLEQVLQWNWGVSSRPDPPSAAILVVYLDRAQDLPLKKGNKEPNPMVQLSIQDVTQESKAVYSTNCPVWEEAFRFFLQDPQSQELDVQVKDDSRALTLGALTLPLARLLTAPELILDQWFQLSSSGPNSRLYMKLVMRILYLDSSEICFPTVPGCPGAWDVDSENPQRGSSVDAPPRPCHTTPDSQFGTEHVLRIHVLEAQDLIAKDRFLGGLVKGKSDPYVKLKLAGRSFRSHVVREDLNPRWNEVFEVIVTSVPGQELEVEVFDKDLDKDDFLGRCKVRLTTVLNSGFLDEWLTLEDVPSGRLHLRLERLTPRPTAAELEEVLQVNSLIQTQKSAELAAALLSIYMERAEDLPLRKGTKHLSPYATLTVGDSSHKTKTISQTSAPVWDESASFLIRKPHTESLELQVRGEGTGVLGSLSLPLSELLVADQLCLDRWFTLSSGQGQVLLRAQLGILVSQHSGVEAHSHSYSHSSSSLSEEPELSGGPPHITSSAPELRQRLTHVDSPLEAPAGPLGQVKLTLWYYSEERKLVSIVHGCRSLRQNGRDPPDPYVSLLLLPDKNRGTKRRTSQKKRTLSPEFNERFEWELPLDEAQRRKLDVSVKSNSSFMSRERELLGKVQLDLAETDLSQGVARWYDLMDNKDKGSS

| Target | log2 fold change [1] | log2 fold change (filanesib) | log2 fold change (zotarolimus) | log2 fold change (idasanutlin) | log2 fold change (alisertib) | log2 fold change [2] | log2 fold change (gefitinib) | log2 fold change [3] | log2 fold change (lapatinib) | log2 fold change (pictilisib) | log2 fold change [4] | log2 fold change (crizotinib) | log2 fold change [5] | log2 fold change [6] | log2 fold change (duvelisib) | log2 fold change (gandotinib) | log2 fold change (tozasertib) | log2 fold change [7] | log2 fold change (doramapimod) | log2 fold change (ispinesib) |
| --- | --- | --- | --- | --- | --- | --- | --- | --- | --- | --- | --- | --- | --- | --- | --- | --- | --- | --- | --- | --- |
| ESYT1 isoform 2 (UniProt Q9BSJ8) | 0.042 | 0.013 | 0.08 | 0.08 | -0.094 | 0.008 | 0.053 | -0.122 | 0.089 | -0.038 | 0.021 | -0.134 | -0.076 | 0.069 | 0.014 | 0.024 | -0.017 | 0.11 | 0.083 | -0.265 |
| EEF1G isoform 2 (UniProt P26641) | -0.017 | 0.012 | 0.027 | -0.014 | -0.046 | -0.016 | 0.018 | -0.083 | 0.041 | -0.06 | 0.011 | 0.015 | -0.028 | 0.006 | -0.011 | -0.061 | 0.046 | 0.061 | -0.013 | 0.061 |
| FAM160B1 (UniProt Q5W0V3) | 0.026 | -0.145 | 0.004 | -0.053 | -0.096 | -0.092 | 0.047 | -0.027 | 0.009 | -0.009 | 0.015 | -0.119 | 0.06 | -0.003 | 0.117 | -0.217 | 0.003 | 0.049 | -0.018 | -0.125 |
| EEF1B2 (UniProt P24534) | 0.033 | 0.031 | 0.035 | 0.007 | 0.023 | 0.03 | 0.024 | -0.061 | -0.029 | 0.014 | 0.003 | -0.018 | -0.073 | 0.092 | 0.04 | -0.043 | 0.052 | 0.013 | -0.065 | -0.024 |
| EXOC2 (UniProt Q96KP1) | 0.015 | -0.009 | 0.021 | -0.02 | -0.011 | 0.096 | 0.107 | -0.106 | -0.037 | 0.059 | 0.006 | -0.308 | -0.112 | 0.101 | -0.081 | 0.009 | 0.017 | 0.119 | 0.06 | -0.394 (active) |
| EIF4G1 isoform 8 (UniProt Q04637) | 0.01 | 0.067 | -0.121 | 0.09 | -0.007 | -0.003 | -0.114 | -0.369 | -0.073 | -0.27 | -0.21 | -0.314 | -0.206 | 0.109 | -0.1 | -0.032 | 0.008 | 0.149 | 0.032 | -0.324 |
| DUS2 (UniProt Q9NX74) | -0.02 | -0.014 | -0.041 | -0.004 | -0.075 | 0.059 | 0.04 | -0.11 | 0.043 | -0.128 | -0.017 | 0.048 | 0.084 | 0.045 | 0.012 | 0.036 | -0.013 | 0.062 | -0.006 | 0.097 |
| CTSH (UniProt P09668) | 0.066 | -0.072 | -0.046 | 0.029 | -0.06 | 0.021 | 0.025 | 0.084 | 0.018 | 0.019 | 0.032 | -0.249 (active) | 0.074 | -0.02 | -0.034 | 0.031 | -0.068 | -0.068 | 0.023 | -0.221 |
| EXOC6 (UniProt Q8TAG9) | -0.021 | 0.017 | 0.151 | -0.058 | -0.013 | 0.119 | -0.037 | -0.101 | -0.052 | -0.003 | 0.001 | -0.206 | -0.038 | 0.033 | -0.095 | -0.098 | 0.037 | 0.1 | 0.02 | -0.363 (active) |
| EPHX2 (UniProt P34913) | -0.019 | -0.096 | -0.017 | -0.089 | -0.053 | -0.009 | 0 | 0.055 | -0.041 | 0.062 | 0.036 | 0.169 | 0.194 | -0.019 | 0.029 | -0.018 | 0.144 | -0.032 | -0.016 | -0.01 |
| EED, A0A5F9ZI63 | 0.008 | 0.115 | -0.01 | 0.08 | -0.097 | 0.032 | 0.006 | 0.018 | 0.091 | -0.163 | -0.074 | 0.045 | -0.047 | 0.007 | 0.014 | 0.07 | -0.016 | -0.013 | 0.028 | 0.019 |
| DMAC1 (UniProt Q96GE9) | -0.121 | 0.04 | -0.04 | -0.339 | -0.174 | -0.111 | -0.074 | 0.145 | 0.053 | 0.038 | 0.023 | 0.034 | 0.037 | 0.005 | 0.166 | -0.087 | -0.153 | -0.22 | 0.066 | -0.108 |
| EXOC5 (UniProt O00471) | -0.005 | -0.051 | 0.089 | -0.079 | -0.01 | 0.123 | -0.024 | -0.015 | -0.028 | -0.055 | -0.02 | -0.279 (active) | -0.017 | 0.015 | 0.005 | -0.129 | 0.014 | 0.101 | 0.008 | -0.342 (active) |
| FADS1, A0A0A0MR51 | -0.31 (active) | -0.112 | -0.004 | 0.055 | -0.007 | -0.111 | 0.049 | 0.009 | 0.044 | -0.092 | 0.096 | -0.049 | -0.019 | -0.026 | 0.016 | 0.434 (active) | -0.011 | -0.007 | 0 | -0.252 (active) |
| EDEM2 (UniProt Q9BV94) | -0.149 | -0.03 | 0.022 | -0.154 | -0.441 (active) | 0.028 | 0.033 | 0.205 | -0.064 | 0.09 | 0.036 | 0.024 | -0.119 | 0.163 | -0.074 | -0.081 | -0.015 | 0.111 | 0.065 | -0.04 |
